Inconclusive results are not listed. Active and inactive are the calls of the source. Unless noted, calls follow the shape of the dose curve; as a rule, active = well fitted curve in the direction sought with a large enough effect; inconclusive = small, poorly fitted or top-dose-only effect, or another doubt; inactive = no such curve, though single readings can be large; an effect the other way counts as inactive or inconclusive.
What was measured:
[1] = Confirmation and Secondary Assay for Modulators of Hemoglobin Beta Chain Splicing at IVS2 705 locus (AID 930);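 also: HeLa cells stably expressing the EGFP-705 splicing reporter; GFP fluorescence per well restored by corrected splicing of the IVS2-705 intron in EGFP; series mostly up to about 46 µM; % of control where 0% means no effect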
In short: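 HeLa cells stably carrying EGFP interrupted by mutant beta-globin intron 2 (IVS2-705) treated 2 days at 37C with compound; 500 nM antisense PNA as control. Correct splicing read as total peak GFP intensity per well by laser-scanning cytometry.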

[2] = molecular target: Muscarinic acetylcholine receptor M1 (Rattus norvegicus) (UniProt P08482); experiment: qHTS Assay for Antagonists of Acetylcholine Muscarinic M1 Receptor: Measurement of IP-One Response (AID 944); also: nearly all actives have a fitted effect of over 75% in size; also: potency is read from the fitted curve at half-maximal effect
Chain of Muscarinic acetylcholine receptor M1 (Rattus norvegicus) (P08482 whole entry, looked up): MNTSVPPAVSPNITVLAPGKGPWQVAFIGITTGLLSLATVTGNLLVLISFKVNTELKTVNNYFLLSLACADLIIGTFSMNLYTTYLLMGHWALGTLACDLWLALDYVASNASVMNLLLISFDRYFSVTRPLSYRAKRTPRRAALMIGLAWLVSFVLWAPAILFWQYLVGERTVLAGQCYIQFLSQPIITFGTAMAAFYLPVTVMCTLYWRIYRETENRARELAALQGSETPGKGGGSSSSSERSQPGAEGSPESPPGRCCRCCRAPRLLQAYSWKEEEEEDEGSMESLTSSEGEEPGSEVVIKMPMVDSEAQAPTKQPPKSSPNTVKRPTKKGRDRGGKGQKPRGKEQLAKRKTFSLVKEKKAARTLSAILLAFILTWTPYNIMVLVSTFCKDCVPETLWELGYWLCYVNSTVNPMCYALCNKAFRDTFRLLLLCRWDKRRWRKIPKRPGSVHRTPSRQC
In short: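 CHO cells expressing rat M1 receptor, recovered overnight, were pre-incubated 10 min with compound, then stimulated 30 min with carbachol at EC80 (200 nM) in LiCl-containing buffer, pH 7.4. IP1 accumulation was read by HTRF (620/665 nm).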

[3] = qHTS Assay for Identification of Small Molecule Agonists for Thrombopoietin (TPO) Signaling Pathway (AID 917); also: % is scaled to controls: 0 for no effect and ±100 for the full control effect
In short: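 Murine Ba/F3 cells stably expressing human TPO receptor and a Glycoprotein IIb promoter–luciferase reporter were IL-3-starved overnight, then treated with compounds plus TPO (26 pM final, its EC50) for 24 hrs at 37 C; luminescence was read.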

[4] = molecular target: Pyruvate kinase (Leishmania mexicana) (UniProt Q27686); experiment: qHTS Validation Assay for Inhibitors of Leishmania Mexicana Pyruvate Kinase (AID 945);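 also: 0% = DMSO only neutral control wells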
Chain of Pyruvate kinase (Leishmania mexicana) (Q27686 2-499 E452W): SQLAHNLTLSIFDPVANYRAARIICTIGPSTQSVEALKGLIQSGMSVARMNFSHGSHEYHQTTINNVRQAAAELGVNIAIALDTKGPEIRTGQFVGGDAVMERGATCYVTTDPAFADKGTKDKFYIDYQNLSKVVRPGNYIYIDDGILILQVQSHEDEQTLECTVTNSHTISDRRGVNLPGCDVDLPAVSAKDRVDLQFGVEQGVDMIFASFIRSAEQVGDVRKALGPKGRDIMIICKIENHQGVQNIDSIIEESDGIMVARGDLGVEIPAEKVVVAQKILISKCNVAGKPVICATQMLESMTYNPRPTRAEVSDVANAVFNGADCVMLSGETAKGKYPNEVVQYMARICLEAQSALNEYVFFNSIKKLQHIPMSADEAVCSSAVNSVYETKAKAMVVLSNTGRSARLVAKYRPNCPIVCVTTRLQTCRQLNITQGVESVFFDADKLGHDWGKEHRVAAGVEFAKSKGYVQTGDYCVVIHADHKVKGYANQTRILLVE
In short: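 Eight-point qHTS titrations in triplicate, data normalized to DMSO neutral control. Reaction: 0.2 nM LmPYK E451W mutant, 0.5 mM PEP, 0.1 mM ADP, 7 mM MgCl2, pH 7.2, one hour at room temperature; luminescent ATP detection.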

[5] = MultiTox-Fluor Cytotoxicity Assay - LYMP1-001 - Dead Cells (AID 946);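 also: 0% = DMSO and 100% = tetraoctylammonium bromide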
In short: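 In this qHTS, 15 uM tetraoctylammonium bromide defined 100% and DMSO defined basal activity. Lymphoblastoid cells (LYMP1-001, 2500 per well) received compound for 16 hr at 37 C before a fluorogenic dead-cell substrate readout at 485/520 nm.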

[6] = MultiTox-Fluor Cytotoxicity Assay - LYMP1-001 - Live Cells (AID 947);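 also: 0% = DMSO only and full inhibition = tetraoctylammonium bromide control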
[7] = Cell Viability - LYMP1-002 - Assay at 16 hr (AID 948);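 also: 0% = DMSO alone and full effect = 92 µM tetraoctylammonium bromide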
In short: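 Human lymphoblastoid cells (LYMP1-002), 2500/well, were preincubated 5 hr at 37 C, then exposed to compounds for 16 hr at 37 C in complete medium. Cellular ATP was read by CellTiter-Glo luminescence after 30 min at room temperature; AC50 from Hill fits.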

[8] = molecular target: Pyruvate kinase PKM (Homo sapiens) (UniProt P14618); experiment: qHTS Assay for Activators of Human Muscle Pyruvate Kinase (AID 954; active = well fitted curve in the direction sought with a large enough effect, not every such curve was filed as active;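 also: 0% = uninhibited enzyme and -100% = no enzyme or full thiadiazolimine inhibition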)
Chain of Pyruvate kinase PKM (Homo sapiens) (P14618 whole entry, looked up): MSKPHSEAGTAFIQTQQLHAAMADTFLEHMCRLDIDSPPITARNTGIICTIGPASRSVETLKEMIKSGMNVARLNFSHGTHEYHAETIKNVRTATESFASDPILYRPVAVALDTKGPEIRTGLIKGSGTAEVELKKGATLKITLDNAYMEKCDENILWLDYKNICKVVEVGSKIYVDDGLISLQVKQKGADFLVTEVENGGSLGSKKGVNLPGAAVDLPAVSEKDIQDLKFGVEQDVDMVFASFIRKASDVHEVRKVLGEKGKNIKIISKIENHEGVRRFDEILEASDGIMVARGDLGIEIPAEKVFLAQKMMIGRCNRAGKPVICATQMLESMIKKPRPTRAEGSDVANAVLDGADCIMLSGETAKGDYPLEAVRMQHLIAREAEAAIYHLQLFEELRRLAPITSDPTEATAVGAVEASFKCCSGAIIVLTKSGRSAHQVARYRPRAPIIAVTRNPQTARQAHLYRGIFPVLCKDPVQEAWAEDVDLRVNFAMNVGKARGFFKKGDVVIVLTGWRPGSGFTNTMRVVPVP
In short: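 Enzyme was run at intermediate activity so both inhibitors and activators could be detected. ATP formed from ADP and PEP by 0.1 nM human PKM2 during a 1 h room-temperature incubation was quantified by coupled luciferase luminescence.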

[9] = molecular target: Muscarinic acetylcholine receptor M1 (Rattus norvegicus) (UniProt P08482); experiment: qHTS Assay for Antagonists of Acetylcholine Muscarinic M1 Receptor: Kinetic Measurement of Intracellular Calcium Response (AID 943); also: series mostly up to about 35 µM; nearly all actives have a fitted effect of over 75% in size
Source text: NIH Molecular Libraries Screening Centers Network [MLSCN]
NIH Chemical Genomics Center [NCGC]
Acetylcholine muscarinic M1 receptor is a G-protein coupled receptor (GPCR) coupling to the Gq G protein. It is mainly expressed in brain and functionally related to the learning and memory processes. The agonists of this receptor have the potential for the treatment of Alzheimer's disease and cognitive impairments associated with Schizophrenia. Upon an activation of the M1 receptor, phosholipase C (PLC) is activated to produce inositol 1,4,5-trisphosphate (IP3) and diacyl glycerol (DAG) resulting in increase of intracellular free Ca2+ and activation of protein kinase C (PKC). The increase of intracellular calcium can be measured by the fluorescent calcium dyes, Fluo-3 and Fluo-4, using a fluorescence kinetic plate reader.
We have obtained a M1-CHO cell line transfected with rat acetylcholine M1 receptor and optimized a calcium assay with this cell line for compound screening as a counter-screen assay for other Gq-coupled GPCRs.
NCGC Assay Protocol Summary:
The CHO-M1 (CHO-M1) cell line transfected with the rat acetylcholine muscarinic M1 receptor was obtained from ATCC. The cells were maintained in call culture flasks with F12 Kaighn's media (Invitrogen) supplemented with 10 % FBS, 100 units/ml penicillin, 100 ug/ml streptomycin and 250 ug/ml geneticin (Invitrogen) at 37C, 5 % CO2 in a humidified atmosphere. At 90-95 % confluence, the cells were then detached in 15 ml […] % trypsin by 3 minutes incubation at 37C and centrifuged at 1000 RPM to remove the trypsin solution. The resulting cell pellet was resuspended in the cell freezing media containing 10 % DMSO (Invitrogen) at a density of 4 x 10^7 cells/ml. The aliquots of cells at 0.5 - 1 ml per vial were frozen down slowly at 1 degree C/min using a Cryo 1 degree C freezing container in the presence of isopropanol (Nalgene Nunc, Rochster, NY) overnight in a -80C freezer. The frozen cells were then transferred to liquid nitrogen for the storage up to one year.
The resuspended frozen cells were plated at 3 ul/well with 2000 cells in the black, tissue culture treated, clear bottom 1536-well plates. […] The assay plates were then placed onto the kinetic fluorescence plate reader (FDSS-7000, Hamamatsu) for a measurement of the kinetic changes in intracellular free calcium. The basal fluorescence signal was measured for 6 times at 1 Hz followed by an addition of 1 ul of carbachol and continued 4 min measurement. The results were calculated as the maximal signal (peak) divided by the minimal signal (basal). […]
#- read the assay plate 6 times at 1 Hz for basal signal […]
#- continuously read the assay plate for 4 min at 1 Hz […]

[10] = qHTS Assay for Identification of Small Molecule Agonists for Hypoxia Response Element Signaling Pathway (AID 914; active = well fitted activation curve with a large enough effect in the signal ratio, with a control signal flat, not every such curve was filed as active; the % refers to the signal ratio; also: % of control where 0% means no effect); conditions: ME-180 (cervical carcinoma) HRE-bla reporter, beta-lactamase ratio, CoCl2, 17 h; stronger effect = higher value
In short: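 HRE-bla ME-180 cells with beta-lactamase reporter under hypoxia response element, compounds with EC50 CoCl2 for 17 hours at 37 C. CCF4 substrate, 460nm/530nm emission ratio gave %Activity; AC50 from titration series.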

O=C1c2ccccc2C(=O)c2ccccc21
inactive: outcome [1]

CC(=O)N1CCN(c2ccc(OC[C@H]3CO[C@](Cn4ccnc4)(c4ccc(Cl)cc4Cl)O3)cc2)CC1
active: Potency [2] 8.91 µM

CNC(C)(C)Cc1ccccc1
inactive: outcome [1]

CCC1(c2ccc(N)cc2)CCC(=O)NC1=O (stereo unspecified)
inactive: outcome [1]

O=c1oc2ccccc2c(O)c1Cc1c(O)c2ccccc2oc1=O
inactive: outcome [1]

NCCc1ccc(O)cc1
inactive: outcome [3] | outcome [1] | Potency [2] | outcome [4] | outcome [5] | outcome [6] | outcome [7] | outcome [8]

C[C@]1(O)CC[C@H]2[C@@H]3CCC4=CC(=O)CC[C@]4(C)[C@@]3(F)[C@@H](O)C[C@@]21C
inactive: outcome [5] | outcome [6] | outcome [7]

O=c1[nH]oc2c1CCNC2
inactive: outcome [3] | outcome [1] | outcome [9] | Potency [2] | outcome [4] | outcome [8]

CC(C)(C)NCC(O)c1ccccc1Cl (stereo unspecified)
inactive: outcome [1]

C[C@]12CCC(=O)C=C1CC[C@@H]1[C@@H]2CC[C@@]2(C)[C@H]1CC[C@]2(C)O
inactive: outcome [6] | outcome [7]

C[C@]12CCC(=O)C=C1CC[C@@H]1[C@@H]2CC[C@]2(C)C(=O)CC[C@@H]12
inactive: outcome [3] | outcome [9] | Potency [2] | outcome [4] | outcome [5] | outcome [6] | outcome [7] | outcome [8]

Nc1ccccc1C(=O)O
inactive: outcome [5] | outcome [6] | outcome [7]

CCC(C)(C)c1ccc(O)cc1
inactive: outcome [5] | outcome [6] | outcome [7]

CN1C[C@H](C(=O)N[C@]2(C)O[C@@]3(O)[C@@H]4CCCN4C(=O)[C@H](Cc4ccccc4)N3C2=O)C=C2c3cccc4[nH]cc(c34)C[C@H]21
inactive: outcome [5] | outcome [6] | outcome [7]

O=C(CCCN1CCC2(CC1)C(=O)NCN2c1ccccc1)c1ccc(F)cc1
inactive: outcome [3] | outcome [1] | outcome [9] | outcome [4] | outcome [8]

O=P1(N(CCCl)CCCl)NCCCO1 (stereo unspecified)
inactive: outcome [3] | outcome [1] | outcome [4] | outcome [5] | outcome [6] | outcome [7] | outcome [8]

CCCCC/C=C\C/C=C\C/C=C\C/C=C\CCCC(=O)NCC(=O)O
inactive: outcome [3] | outcome [9] | Potency [2] | outcome [4] | outcome [8]

CCOP(=S)(OCC)Oc1ccc2c(C)c(Cl)c(=O)oc2c1
inactive: outcome [1]

NC(=O)c1cc([N+](=O)[O-])cc([N+](=O)[O-])c1
inactive: outcome [1]

Oc1ccc(Cl)cc1
inactive: outcome [1] | outcome [5] | outcome [6] | outcome [7]

Nc1ccccc1
inactive: outcome [5] | outcome [6] | outcome [7]

c1ccc2c(c1)sc1ccccc12
inactive: outcome [1]

COc1cc(OC)c(OC)cc1C=O
inactive: outcome [1] | outcome [5] | outcome [7]

O=C(O)CCCc1ccc(N(CCCl)CCCl)cc1
inactive: outcome [1] | outcome [4] | outcome [5] | outcome [7] | outcome [8]

COC(=O)C(c1ccccc1)C1CCCCN1 (stereo unspecified)
inactive: outcome [5] | outcome [6] | outcome [7]

CC(C)c1cccc(C(C)C)c1O
inactive: outcome [3] | outcome [1] | Potency [2] | outcome [4] | outcome [5] | outcome [6] | outcome [7] | outcome [8]

CC(NC(C)(C)C)C(=O)c1cccc(Cl)c1 (stereo unspecified)
inactive: outcome [1]

NC(=O)CS(=O)C(c1ccccc1)c1ccccc1 (stereo unspecified)
inactive: outcome [1]

CC(C)NC(C)C
inactive: outcome [5] | outcome [6] | outcome [7]

CCC1(CC)C(=O)C=CNC1=O
inactive: activation [10] -12.7% | outcome [1]

Clc1ccc(C(c2ccc(Cl)cc2)C(Cl)(Cl)Cl)cc1
inactive: outcome [1] | outcome [5] | outcome [6] | outcome [7]

CCCC(C)(COC(N)=O)COC(N)=O
inactive: outcome [5] | outcome [6] | outcome [7]

CC(C)N(CCC(C(N)=O)(c1ccccc1)c1ccccn1)C(C)C (stereo unspecified)
inactive: outcome [1]

COc1c2c(cc3c1OCO3)CCN(C)C2
inactive: activation [10] -5.25%

COP(=S)(OC)Oc1ccc(SC)c(C)c1
inactive: outcome [1] | outcome [5] | outcome [6] | outcome [7]

CCOC(=O)CC(SP(=S)(OC)OC)C(=O)OCC (stereo unspecified)
inactive: outcome [5] | outcome [6] | outcome [7]

Reference: PubChem BioAssay (NCATS)
